A short description of assay [1]: cAMP Responsive Elements (CRE) small molecule antagonists, cell-based qHTS assay: qHTS cell viability counter screen (AID 2060913). Also: nearly all actives have a fitted effect of over 40% in size. Particulars: CRE-bla HEK293T viability, CellTiter-Glo luminescence, 5 h; series mostly up to 92.4 µM. The method, boiled down: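 CRE-bla HEK293T cells (2,000/well, 18 h) given compound plus NKH477 0.25 uM final for 3 h at 37C; viability counter-screen by CellTiter-Glo luminescence in same wells after 30 min.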
Background: qHTS replaces the single test concentration by a dilution series.

A short description of assay [2]: cAMP Responsive Elements (CRE) small molecule agonists, cell-based qHTS assay: qHTS cell viability counter screen (AID 2060914).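 Also: viability read after 3 h of compound exposure; nearly all actives have a fitted effect of over 50% in size.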 Particulars: CRE-bla HEK293T viability, CellTiter-Glo luminescence, 5 h; series mostly up to 92.4 µM. In a few lines:
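CRE-bla HEK 293T cells, plated 18 h at 37 °C, were exposed to compounds for 3 h at 37 °C/5% CO2. Viability was then measured in the same wells by CellTiter-Glo luminescence after 30 min at room temperature.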

Records with an inconclusive call do not appear. A call without a number means that no potency is given here. Activity calls are given as the source filed them. Calls follow the shape of the dose curve; as a rule, active = well fitted cell-killing curve with a large enough effect in the repeat runs; inconclusive = weak or mixed curves, or effect the other way; inactive = flat fitted curve, though single readings scatter.

For the compound `COP(=S)(OC)Oc1c(Cl)cc(C)cc1Cl`, the Potency entry in assay [1] and in assay [2] was “inactive” each time.

As to `ClC(Cl)C(Cl)Cl`, the Potency entry in assay [1] and in assay [2] was “inactive” each time.

With `CCCCN(CCCCO)N=O`, the Potency result in assay [1] and in assay [2] was “inactive” throughout.

With `Cc1ccc(N)cc1`, the Potency entry in assay [1] and in assay [2] was “inactive” throughout.

In the case of `CC(C)NCC(O)c1ccccc1Cl` (stereo not given), the Potency result in assay [1] and in assay [2] was “inactive” in each case.

`O=C(CBr)Nc1ccc(Cl)cc1C(=O)c1ccccc1F`: the Potency entry in assay [1] and in assay [2] was “inactive” each time.

As for `Cc1ccc(-c2nc3ccc(C)cn3c2CC(=O)N(C)C)cc1`, the Potency result in assay [1] and in assay [2] was “inactive” throughout.

Turning to `C[C@H]1O[C@H](OC2[C@@H](O)[C@@H](O)C(O)[C@H](O)[C@H]2O)[C@@H](N)C[C@@H]1N=C(N)C(=O)O` (stereo not given in full), the Potency entry in assay [1] and in assay [2] was “inactive” each time.

For `CCSC(=O)N1CCCCCC1`, the Potency entry in assay [1] and in assay [2] was “inactive” throughout.

Turning to `Clc1cccc(C(Cl)(Cl)Cl)n1`, the Potency result in assay [1] and in assay [2] was “inactive” each time.

On to `NCC(O)c1ccc(O)cc1` (stereo not given), for which the Potency result in assay [1] and in assay [2] was “inactive” each time.

For `O=C1CN2CCOC2(c2ccccc2Cl)c2cc(Cl)ccc2N1` (stereo not given), the Potency entry in assay [1] and in assay [2] was “inactive” each time.

With `CCOP(=S)(OCC)SCCSCC`, the Potency result in assay [1] and in assay [2] was “inactive” each time.

As to `CC1Sc2c(C(=O)O)c(=O)c3cc(F)c(N4CCNCC4)cc3n21` (stereo not given), the Potency entry in assay [1] and in assay [2] was “inactive” in each case.

With `ClCCCCCCCl`, the Potency result in assay [1] and in assay [2] was “inactive” each time.

Take `CC(=O)[C@H]1CC[C@H]2[C@@H]3CC[C@H]4C[C@](C)(O)CC[C@]4(C)[C@H]3CC[C@]12C`: the Potency entry in assay [1] and in assay [2] was “inactive” throughout.

Regarding `CCOc1nc(F)cc2nc(S(=O)(=O)Nc3c(Cl)cccc3Cl)nn12`, the Potency entry in assay [1] and in assay [2] was “inactive” throughout.

As to `c1ccc(C2CO2)cc1` (stereo not given), the Potency entry in assay [1] and in assay [2] was “inactive” each time.

As to `Nc1ccc(Cl)cc1N`, the Potency entry in assay [1] and in assay [2] was “inactive” each time.

Regarding `CCOP(=S)(OCC)Oc1nc(Cl)c(Cl)cc1Cl`, the Potency result in assay [1] and in assay [2] was “inactive” each time.

Source of the values: PubChem BioAssay (Tox21).
